A short description of assay [1]: qHTS profiling for inhibitors of Plasmodium falciparum proliferation (AID 504749). Further: potency means the concentration at half of the fitted maximal effect.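 On activity, negative = inhibition: 0% = DMSO vehicle and full inhibition = artemisinin control.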 On all read-outs here: nearly all actives have a fitted effect of over 60% in size. The note with it: P. falciparum in erythrocytes, SYBR Green DNA, 72 h; for activity, negative = inhibition: at 28.7 µM (top of the series). The method, boiled down:
(§1)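 P. falciparum-infected erythrocytes (0.3% parasitemia, 2.5% hematocrit final) were exposed to compounds for 72 h at 37 C in 5% CO2, then lysed with SYBR Green buffer overnight at room temperature; parasite DNA fluorescence was normalized to artemisinin and DMSO controls.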

The test system of another assay is 3D7. The assay is described as above. The note with it: P. falciparum in erythrocytes, SYBR Green DNA, 72 h; series mostly up to 28.7 µM. The essentials:
as §1

In the next assay the test system is 7G8. The assay is described as above. The note with it: P. falciparum in erythrocytes, SYBR Green DNA, 72 h; series mostly up to 28.7 µM. The method, boiled down:
as §1

In the next assay the test system is AA1029. The assay is described as above. The settings on record: P. falciparum in erythrocytes, SYBR Green DNA, 72 h; series mostly up to 28.7 µM. The method, boiled down:
as §1

Another assay concerns AS120. Described as above. The settings on record: P. falciparum in erythrocytes, SYBR Green DNA, 72 h; series mostly up to 28.7 µM. The essentials:
as §1

A further assay has as its system ATS189. The assay is described as above. The note with it: P. falciparum in erythrocytes, SYBR Green DNA, 72 h; series mostly up to 28.7 µM. The essentials:
as §1

A further assay deals with ATS95. The assay is described as above. The note with it: P. falciparum in erythrocytes, SYBR Green DNA, 72 h; series mostly up to 28.7 µM. The essentials:
as §1

The test system of another assay is C2A. The assay is described as above. The note with it: P. falciparum in erythrocytes, SYBR Green DNA, 72 h; series mostly up to 28.7 µM. The method, boiled down: as §1
Another assay deals with CP185. The description is as above. The note with it: P. falciparum in erythrocytes, SYBR Green DNA, 72 h; series mostly up to 28.7 µM. The method, boiled down: as §1
A short description of assay [2]: qHTS drug screen for cell cycle checkpoint inhibitors in PARPi-resistant BRCA-mutant ovarian cancer cell lines. (AID 1963452; calls by dose curve). The note with it: PEO1/OlaR viability, CellTiter-Glo luminescence, 96 h, stronger effect = lower value. The essentials: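 PEO1, PEO4 and PEO1/OlaR ovarian cancer cells, 600 per well, exposed 96 h at 37C to a dilution series. Viability read by CellTiter-Glo luminescence, normalized to DMSO and empty wells; activity summarized as Z-AUC.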

The nature of assay [3]: qHTS for identification of novel therapeutic agents for treatment of microphthalmiaassociated transcription factor (MiT) renal cell carcinoma (RCC) (AID 1963991).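 Further: curves scaled with 100% = DMSO viability and 0% = empty wells.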 The settings on record: CellTiter-Glo, 48 h, stronger effect = lower value. The method, boiled down:
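UOK109/UOK124/UOK145 (TFE3 fusions, three partners); 500 cells/well; MIPE v4.0, 1912 cpds, 11 conc.; 48 h, 37 C; CellTiter-Glo, 15 min RT; lum. Norm.: DMSO 100%, empty 0%.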

Molecules are shown by their SMILES. Records with an inconclusive call do not appear. Calls of active or inactive are those of the source. Unless noted, the call rests on the fitted dose curve; in most records, active means well fitted inhibition curve with a large enough effect; inconclusive means small, poorly fitted or top-dose-only effect; inactive means flat fitted curve, though single readings scatter.

`CN1C(=O)CC(=O)N(c2ccccc2)c2cc(Cl)ccc21`: the activity, negative = inhibition in [1] (parasite line A) was 1.1% (inactive); in assay [1] (parasite line B) it was -1.48% (inactive). Further, the Potency entry with 3D7, with 7G8, in the assay on AA1029, in the assay with AS120, in the assay with ATS189 and with ATS95 was “inactive” each time. The Potency result in the assay on C2A and in the assay with CP185 was “inactive” throughout.
`NCCc1ccc(O)cc1`: the activity, negative = inhibition in assay [1] (parasite line A) was 8.86% (inactive); in [1] (parasite line B) it was 7.85% (inactive). Also, the Potency result in the assay with 3D7, with 7G8, in the assay with AA1029, with AS120, in the assay with ATS189 and in the assay on ATS95 was “inactive” each time. The Potency entry in the assay on C2A and in the assay with CP185 was “inactive” in each case.
Regarding `CCC1(CC)C(=O)C=CNC1=O`, the activity, negative = inhibition in assay [1] (parasite line A) was 10.7% (inactive); in [1] (parasite line B), 6.45% (inactive). Also, the Potency result in the assay with 3D7, in the assay with 7G8, in the assay with AA1029, in the assay with AS120, in the assay on ATS189 and with ATS95 was “inactive” each time. Also, the Potency entry with C2A and with CP185 was “inactive” throughout.
Turning to `O=C1CN=C(c2ccccc2)c2cc([N+](=O)[O-])ccc2N1`, the activity, negative = inhibition in assay [1] (parasite line A) was 0.461% (inactive); in [1] (parasite line B), 15.1% (inactive). Moreover, the Potency entry in the assay with 3D7, in the assay with 7G8, with AA1029, in the assay with AS120, with ATS189 and with ATS95 was “inactive” in each case. For the same molecule, the Potency result in the assay with C2A and in the assay with CP185 was “inactive” each time.
On to `CC(C)NC(C)C`, for which the activity, negative = inhibition in assay [1] (parasite line A) is 6.47% (inactive); in assay [1] (parasite line B), 12.2% (inactive). Besides, the Potency result in the assay with 3D7, with 7G8, with AA1029, in the assay on AS120, in the assay with ATS189 and in the assay with ATS95 was “inactive” in each case. Besides, the Potency result with C2A and with CP185 was “inactive” in each case.
Consider `CCCCCCCCCC(=O)O[C@H]1CC[C@H]2[C@@H]3CCC4=CC(=O)CC[C@@H]4[C@H]3CC[C@]12C`, for which the activity, negative = inhibition in [1] (parasite line A) was 6.57% (inactive); in [1] (parasite line B), 11.7% (inactive). Also, the Potency result with 3D7, in the assay with 7G8, in the assay on AA1029, in the assay with AS120, in the assay on ATS189 and in the assay with ATS95 was “inactive” each time. The Potency result in the assay with C2A and in the assay on CP185 was “inactive” throughout.
Regarding `O=C1OC(c2ccc(O)c(S(=O)(=O)O)c2)(c2ccc(O)c(S(=O)(=O)O)c2)c2c(Br)c(Br)c(Br)c(Br)c21`, the figures for the activity, negative = inhibition in assay [1] (parasite line A) and in [1] (parasite line B) were 4.12% (inactive) and 7.49% (inactive), respectively. The Potency result in the assay on 3D7, in the assay on 7G8, in the assay with AA1029, in the assay on AS120, with ATS189 and in the assay with ATS95 was “inactive” each time. In addition, the Potency entry in the assay on C2A and with CP185 was “inactive” throughout.
For `CN1C[C@H](C(=O)N[C@]2(C)O[C@@]3(O)[C@@H]4CCCN4C(=O)[C@H](Cc4ccccc4)N3C2=O)C=C2c3cccc4[nH]cc(c34)C[C@H]21`, the Potency in [1] (parasite line A) is 1.41 µM (active); in assay [1] (parasite line B), 1.58 µM (active); in the assay on 3D7, 0.891 µM (active); with 7G8 it was 0.0794 µM (active); with AA1029 it was 1 µM (active); in the assay with AS120 it was 0.562 µM (active). Also, the Potency with ATS189 is 3.16 µM (active); with ATS95, 0.708 µM (active); in the assay on C2A, 3.55 µM (active); in the assay with CP185, 3.98 µM (active).
With `O=P1(N(CCCl)CCCl)NCCCO1` (centres undefined), the Z-AUC in assay [2] was 1.32 (inactive); in assay [2] (measured here: PEO1 parental Z-AUC), 1.49; in [2] (measured here: PEO4 Z-AUC) it was 1.45. The z-score in assay [3] (TFE3-RCC UOK109 viability, measured here: UOK109 Z-AUC) was 0.655; in [3] (TFE3-RCC viability, measured here: UOK124 Z-AUC), 0.953; in [3] (TFE3-RCC viability, measured here: UOK145 Z-AUC), 1.4. Moreover, the activity, negative = inhibition is 11.3% (inactive) in [1] (parasite line A) and 6.9% (inactive) in assay [1] (parasite line B). For the same molecule, the Potency result in the assay on 3D7, with 7G8, in the assay with AA1029, with AS120, in the assay on ATS189 and in the assay with ATS95 was “inactive” each time. Moreover, the Potency result with C2A and in the assay with CP185 was “inactive” throughout.
As to `CN1C(=O)C(O)N=C(c2ccccc2)c2cc(Cl)ccc21` (centres undefined), the activity, negative = inhibition in [1] (parasite line A) was 4.85% (inactive). Further, the Potency result in the assay on 3D7, in the assay on 7G8, in the assay on AA1029, with AS120, in the assay with ATS189 and with ATS95 was “inactive” each time. Further, the Potency entry with C2A and with CP185 was “inactive” throughout.
In the case of `O=c1[nH]oc2c1CCNC2`, the activity, negative = inhibition in assay [1] (parasite line A) is 3.02% (inactive); in [1] (parasite line B), 15.3% (inactive). Besides, the Potency entry with 3D7, in the assay with 7G8, in the assay on AA1029, in the assay on AS120, in the assay with ATS189 and with ATS95 was “inactive” in each case. Further, the Potency entry in the assay on C2A and with CP185 was “inactive” in each case.
For `CC(C)(C)NCC(O)c1ccccc1Cl` (centres undefined), the activity, negative = inhibition in assay [1] (parasite line A) is -1.78% (inactive). Moreover, the Potency entry with 3D7 and with C2A was “inactive” each time. Besides, the Potency with 7G8 was 11.2 µM (active).
As to `COC(=O)C(c1ccccc1)C1CCCCN1` (centres undefined), the activity, negative = inhibition in assay [1] (parasite line A) is 10.8% (inactive); in assay [1] (parasite line B), 13.8% (inactive). The Potency result in the assay with 3D7, in the assay on AA1029, with AS120, in the assay with ATS189, with ATS95 and with C2A was “inactive” each time. Further, the Potency result with CP185 is “inactive”.
Turning to `COc1ccc2c(c1)C13CCCC[C@@H]1C(C2)N(C)CC3` (some centres undefined), the activity, negative = inhibition was 4.6% (inactive) in assay [1] (parasite line A) and -5.63% (inactive) in [1] (parasite line B). Further, the Potency result in the assay on 3D7, in the assay on AS120, in the assay on ATS189 and in the assay on C2A was “inactive” each time. In addition, the Potency in the assay with 7G8 is 4.47 µM (active).
As for `COC1CC(=C(c2cccs2)c2cccs2)C[N+](C)(C)C1` (centres undefined), the Potency in [1] (parasite line A) was 3.98 µM (active); in assay [1] (parasite line B) it was 4.47 µM (active); with 3D7, 11.2 µM (active); with 7G8, 10 µM (active); with AA1029 it was 12.6 µM (active); in the assay with AS120, 15.8 µM (active). For the same molecule, the Potency is 8.91 µM (active) with ATS189 and 6.31 µM (active) in the assay with CP185.
Consider `Clc1ccc(C(c2ccc(Cl)cc2)C(Cl)(Cl)Cl)cc1`, for which the activity, negative = inhibition in assay [1] (parasite line A) was 4.12% (inactive). Besides, in the assay on 7G8, the Potency is 8.91 µM (active). The Potency entry with AA1029, with AS120, with ATS95, in the assay on C2A and in the assay with CP185 was “inactive” throughout.
On to `O=C1Nc2ccc(Cl)cc2C(c2ccccc2Cl)=NC1O` (centres undefined), for which the figures for the activity, negative = inhibition in assay [1] (parasite line A) and in assay [1] (parasite line B) were 2.17% (inactive) and -14% (inactive), respectively. The Potency entry with 3D7, in the assay with 7G8, in the assay on AA1029, in the assay with AS120, in the assay with ATS189 and with C2A was “inactive” in each case. In addition, in the assay with CP185, the Potency result was “inactive”.
